Test results published in PubChem BioAssay (EPA / NIEHS).
Activity calls are given as the source filed them. The calls were made as follows: active = hit-call score of the fitted dose curve at least 0.9, where 1 is the maximum; inactive = score below 0.9.

Assay: ATG_FoxO_CIS: Attagene CIS-FACTORIAL HepG2 Assay for human Forkhead box O (FoxO) (AID 2282943)
Conditions: HepG2 Attagene cis-reporter, FoxO element, mRNA; actives raise or lower the signal
How it was run: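 Endogenous transcription factor activity read from multiplexed cis-promoter reporter transcripts in transiently transfected HepG2, 24 h after dosing. Reporter RNA measured via RT-PCR plus capillary electrophoresis of FAM-labeled products; gain or loss relative to DMSO.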

SMILES	outcome	AC50
CCCCCCCCCCCC#N	inactive	–
O=C(NC(=O)c1c(F)cccc1F)Nc1ccc(Oc2ccc(C(F)(F)F)cc2Cl)cc1F	inactive	–
CC1CCCC1.[C-]#[O+].[C-]#[O+].[C-]#[O+].[Mn]	inactive	–
CCCCNP(N)(N)=S	inactive	–
CC(=O)C=Cc1ccccc1	–	100 µM (active)
CCC(=O)c1ccc(Cl)cc1	inactive	–
Nc1ccccc1C(=O)Oc1ccc2ccccc2c1	–	147 µM (active)
C=CC(=O)OC	inactive	–
CC(C)CCCCCCCOC(=O)c1ccccc1C(=O)OCCCCCCCC(C)C	inactive	–
N#CCNCC#N	inactive	–
CN(C)N	inactive	–
CN1C[C@H](C(=O)N[C@]2(C)O[C@@]3(O)[C@@H]4CCCN4C(=O)[C@H](Cc4ccccc4)N3C2=O)C=C2c3cccc4[nH]cc(c34)C[C@H]21	inactive	–
O=[N+]([O-])C=Cc1ccccc1	–	33.4 µM (active)
Nc1ccc(Cl)c(Cl)c1	inactive	–
CCCCOP(=O)(O)OCCCC	inactive	–
O=C(O)CCl	inactive	–
CC(O)CN(CC(C)O)CC(C)O (configuration not stated)	inactive	–
Nc1cc(Cl)cc(Cl)c1	inactive	–
O=[N+]([O-])c1ccc(Cl)cc1	inactive	–

SMILES	outcome	AC50
Cc1ccc(C)c2ccccc12	inactive	–
C=CCO	inactive	–
COC(=O)COc1ccc(Cl)cc1Cl	inactive	–
[CH3][Sn]([Cl])([Cl])[Cl]	inactive	–
CC(=O)c1cc2c(cc1C)C(C)(C)C(C)CC2(C)C (configuration not stated)	inactive	–
Nc1ccc(-c2ccc(N)c(N)c2)cc1N	inactive	–
c1cc(OCC2CO2)ccc1Cc1ccc(OCC2CO2)cc1 (configuration not stated)	inactive	–
C=CC(=O)OCCCCOC(=O)C=C	–	54.7 µM (active)
c1ccc2c(c1)CCCC2	inactive	–
CCOC(=O)C1OC1(C)c1ccccc1 (configuration not stated)	inactive	–
[Cl][Sb]([Cl])[Cl]	inactive	–
COc1ncc(F)c2nc(S(=O)(=O)Nc3c(F)cccc3F)nn12	inactive	–
CC(C)[C@@H](C(=O)O[C@@H](C#N)c1cccc(Oc2ccccc2)c1)c1ccc(Cl)cc1	inactive	–
C[C@]12CC[C@H]3[C@@H](CC[C@@]45O[C@@H]4C(O)=C(C#N)C[C@]35C)[C@@H]1CC[C@@H]2O	inactive	–
O=[N+]([O-])c1cc([N+](=O)[O-])c2ccccc2c1	inactive	–
O=C(O)C(Br)Br	inactive	–
C=CC(=O)OCCO	inactive	–
CCCCCCCCCCCCCCCC[N+](C)(C)C	inactive	–
